# Compounds with a hit are over-represented: about 0.34% of the library has one in this group of screens.
# Epigenetic derep = Quantitative High-Throughput Screen for Regulators of Epigenetic Control | murine LDR cells, GFP reporter derepression, 30 h | 0.2% of 280,000 active | Potency, µM (doses to about 53.9 µM), for the others: at the top dose GFP activation, hits mostly activators; also: % of control where 0% means no effect; nearly all actives have a fitted effect of over 60% in size
#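 Derepression of a silenced CMV-GFP reporter in murine LDR cells is scored by enumerating GFP-positive cells with a laser-scanning microplate cytometer after 30 hours of treatment at 37 C.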
# Vif-APOBEC3G blk = qHTS for Inhibitors of Vif-A3G Interactions: qHTS; 0.076% of 410,000 active; DNA dC->dU-editing enzyme APOBEC-3G (Homo sapiens), Q9HC16; AID 602310, 2012; Potency, µM (doses to about 46.1 µM), inactives show top-dose activity, negative = active, actives largely listed as inhibitors; HeLa A3G-eYFP + Vif (tagged APOBEC3G with the HIV-1 protein that degrades it), YFP fluorescence, overnight; also: % is scaled to controls: 0 for no effect and ±100 for the full control effect; nearly all actives have a fitted effect of over 60% in size
# Target sequence (Q9HC16 whole entry, looked up): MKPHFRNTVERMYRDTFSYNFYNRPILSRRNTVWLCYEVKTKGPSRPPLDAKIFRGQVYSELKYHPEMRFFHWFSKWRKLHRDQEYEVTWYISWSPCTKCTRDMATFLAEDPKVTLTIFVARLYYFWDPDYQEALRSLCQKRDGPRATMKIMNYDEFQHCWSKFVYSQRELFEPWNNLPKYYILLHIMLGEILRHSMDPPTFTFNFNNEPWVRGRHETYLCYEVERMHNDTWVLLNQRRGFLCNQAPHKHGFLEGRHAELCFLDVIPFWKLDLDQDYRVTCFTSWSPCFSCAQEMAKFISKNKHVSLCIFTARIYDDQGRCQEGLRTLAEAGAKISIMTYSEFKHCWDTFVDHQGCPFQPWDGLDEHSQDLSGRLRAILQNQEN
#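 HeLa cells stably expressing Vif and C-terminally eYFP-tagged A3G, seeded overnight at 37 deg C, then exposed to compound by pintool overnight at 37 deg C. Rise in yellow fluorescence (Ex 488/Em 500-530, Acumen) marks blocked Vif-driven A3G degradation.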
# Vif-A3F inh = qHTS for Inhibitors of Vif-A3F Interactions: qHTS; 0.2% of 390,000 active; AID 602313, 2012; HeLa A3F-eYFP + Vif (tagged APOBEC3F with the HIV-1 protein that degrades it), YFP fluorescence increase; Potency, µM (doses to about 46.1 µM), for inactives: at the top dose activity, negative = active; also: % of control where 0% means no effect; nearly all actives have a fitted effect of over 65% in size
#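 HeLa cells stably expressing A3F-eYFP plus Vif, plated and incubated overnight at 37 deg C, then exposed to compounds overnight at 37 deg C. Blocked degradation read as raised yellow fluorescence (Ex 488/Em 500-530).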
# The depositor's hits bear a star; i = inactive; ? = inconclusive; . = no result shown; [ ] = another dose, or the depositor's remark. Calls follow the shape of the dose curve; as a rule, active = well fitted curve in the direction sought with a large enough effect; inconclusive = small, poorly fitted or top-dose-only effect, or another doubt; inactive = no such curve, though single readings can be large; an effect the other way counts as inactive or inconclusive. Potency is read from the fitted curve at half-maximal effect.
SMILES,Epigenetic derep,Vif-APOBEC3G blk,Vif-A3F inh
O=C(OCCN1C(=O)c2cccc3c(N4CCOCC4)ccc(c23)C1=O)c1cccc(Cl)c1,20µM*,?,?
O=C(NC(=S)N1CCN(C2CCCCC2)CC1)c1ccccc1,-0.6%,3.9%,22.4µM*
Cc1ccc(CSc2nc(-c3cccs3)ccc2C#N)cc1,-1.1%,?,-1.8%
Cc1cc2ccccn2c1C(=O)c1ccc([N+](=O)[O-])o1,7.7%,?,11.2µM*
COC(=O)C1=C(C)N(Cc2ccc(OC)cc2)C(=O)/C1=C\c1ccco1,?,-5.2%,-21.3%
Cc1nn2c(=O)cc(COC(=O)c3ccc(NC(=O)CCc4ccccc4)cc3)nc2s1,-3.4%,3.1%,5.2%
Cc1ccc(CNC(=O)Cn2cc(C(=O)c3ccc(F)cc3)c(=O)c3ccc(C)nc32)cc1,-1.3%,-1.7%,-25.7%
C=C[C@H]1CN2CC[C@@H]1C[C@H]2[C@@H](O)c1ccnc2ccc(OC)cc12,1.0%[16.9 µM],.,.
COc1ccc(C2NC(c3ccc4c(c3)OCO4)=CC(c3ccccc3O)N2)cc1OC (centres undefined),.,-2.7%,.
Cc1cccc(NC(=O)N2CC=C(c3c[nH]c4ccccc34)CC2)c1C,?,?,11.2µM*
CCOc1ccc(CCNC(=O)c2cc3cc4cc(OC)ccc4nc3s2)cc1OCC,6.3%,-7.2%,-5.7%
CC(C)c1nc(SCC(=O)N2CC(=O)Nc3ccccc32)c2ccccc2n1,-2.6%,-8.5%,-10.4%
C=C1C=C(C(F)(F)F)n2ncc(C(=O)NCc3ccc(F)cc3)c2N1,.,-2.8%,.
CC(C)(C)n1ncc2c(=O)n(Cc3ccc(C(F)(F)F)cc3)cnc21,.,1.2%,.
Cc1cccc(NC(=O)c2ccc(NCCc3ccccc3)c([N+](=O)[O-])c2)c1,17.8µM*,-16.7%,?
Cc1ccc(NC(=O)CCc2c(C)nc3ncnn3c2C)cc1Cl,0.0%,3.2%,0.7%
COc1c(-c2coc3cc4c(cc3c2=O)CC(O)C(C)(C)O4)ccc2c1C=CC(C)(C)O2 (centres undefined),-1.3%,.,.
CCN(CC)c1ccc(-c2nnc(SCC(=O)NCc3ccco3)n2C)cc1,.,-3.5%,.
Cc1cccc(OCC(=O)Nc2ccc(O)c(-c3nc4ccccc4o3)c2)c1,.,-1.4%,.
O=C(CSc1oc(-c2ccccc2)nc1S(=O)(=O)c1ccc(Br)cc1)c1ccccc1,-1.8%,-1.9%,1.3%
CC(C)(C)n1ncc2c(=O)n(Cc3ccc(Cl)cc3C(F)(F)F)cnc21,.,-0.2%,.
CNc1ccc(Br)cc(C(=O)/C=C/c2cccc(OC)c2OC)c1=O,?,-6.2%,-1.1%
COc1ccc2nc3sc(C(=O)Nc4cc(Cl)c(OC)cc4OC)cc3cc2c1,7.2%,?,7.08µM*
Cc1nn(C(C)C(=O)NCc2ccco2)c(C)c1[N+](=O)[O-] (centres undefined),-0.3%,0.2%,-2.2%
Cc1ccc(C(=O)Nc2nc(-c3ccccn3)cs2)s1,.,-2.6%,-3.7%
SMILES,Epigenetic derep,Vif-APOBEC3G blk,Vif-A3F inh
CCn1c(O)c(/C=N/N=C/c2ccc(OC)cc2)c2cc(C3=NNC(=O)CC3)ccc21,7.08µM*,?,4.47µM*
Cc1ccc(NC(=O)c2ccc(NCCN)c([N+](=O)[O-])c2)cc1,-3.0%,-1.1%,0.0%
CC(=O)Nc1c2c3c(cccc3n(C)c1=O)C(=O)c1ccccc1-2,0.0%,-0.3%,1.1%
CCOc1cccc(/C=C(/C#N)c2nc3ccccc3[nH]2)c1OCC(=O)O,.,1.3%,0.8%
CCOC(=O)c1ccc(NC(=O)c2c(NCc3sccc3C)sc3c2CCCCC3)cc1,-1.1%,-18.9%,-20.5%
COc1cc(C(=O)Oc2c(CN3CCOCC3)cc(Cl)c3cccnc23)cc(OC)c1OC,?,?,-0.4%
CC(C)OC(=O)CN1C(=O)S/C(=C/c2ccc(N3CCCCC3)o2)C1=O,11.2µM*,?,?
c1ccc(-c2nc(NC3CCCC3)c3ccccc3n2)cc1,.,0.2%,7.8%
CCCCCCCCCCCCCC(=O)Nc1ccc(/C=C/c2ccnc3ccccc23)cc1,.,-1.3%,.
Cc1ccc2c(c1)sc(-c1ccc(N(C)C)cc1)[n+]2C,.,?,22.4µM*
COc1ccc2nc(SCC(C)=O)c(C#N)cc2c1,?,?,3.55µM*
CCc1ccc(CNC(=O)Cn2nc(C)c3nn(-c4ccc(Cl)cc4)c(C)c3c2=O)cc1,2.9%,1.6%,-26.2%
COc1ccc(NC(=O)N(CCC(C)C)C(C)c2cccs2)c(OC)c1 (centres undefined),-7.4%,3.8%,-4.7%
O=[N+]([O-])c1ccccc1S(=O)(=O)Nc1ccc(-c2ccc(N3CCOCC3)nn2)cc1,.,-11.8%,12.6µM*
CCOC(=O)/C(=C/C=C1\Sc2ccccc2N1CC)C(C)=O,?,?,i
O=C(Nc1nc(-c2ccccn2)cs1)c1ccc(Cl)s1,22.4µM*,?,-20.3%
O=C(NCc1ccc(F)cc1)c1cccc2c1C(=O)c1ccc(N3CCC(Cc4ccccc4)CC3)cc1S2(=O)=O,.,?,25.1µM*
O=C(NC(=S)N1CCN(c2ccccn2)CC1)c1ccccc1,-1.6%,2.4%,22.4µM*
NC(C(=O)O)C(CC(=O)O)c1ccc(Cl)cc1 (centres undefined),0.0%,.,.
COc1cc2c(cc1OC)-c1c(oc3cc(O)cc(O)c3c1=O)CO2,2.7%,.,.
O=C1c2c(O)cc(O)cc2O[C@H](c2ccc(O)c(O)c2)[C@H]1O,2.1%,0.9%,3.7%
CCC(/C=C1\Sc2ccc(OC)cc2N1CC)=C\c1sc2ccc(OC)cc2[n+]1CCCS(=O)(=O)[O-],-1.6%,4.4%,1.8%
CC/C(C)=N\N=C\c1c(O)n(CC)c2cc(C3=NNC(=O)CC3)ccc12,0.0%,-0.6%,-6.4%
COC(=O)c1ccc(Cl)cc1NC(=O)N1CC=C(c2c[nH]c3ccccc23)CC1,28.2µM*,?,22.4µM*
O=C(Nc1nc(-c2ccccn2)cs1)C1CCCC1,-0.2%,-1.7%,7.08µM*
SMILES,Epigenetic derep,Vif-APOBEC3G blk,Vif-A3F inh
COC(=O)C1=C(C)N(Cc2ccco2)C(=O)/C1=C\c1ccc([N+](=O)[O-])cc1,?,?,3.16µM*
C#CCSc1nc(-c2cccs2)ccc1C#N,-7.9%,-23.8%,2.82µM*
COc1ccc(-c2cc(NC=O)c3ncc(-c4ccc(OC)c(OC)c4)n3c2)c(OC)c1,.,-31.5%,.
NC(=O)c1ccc(NCC2CCCO2)c([N+](=O)[O-])c1 (centres undefined),.,-3.9%,-22.9%
CCOC(=O)/C(=C\C=C1/Sc2ccccc2N1CC)C(C)=O,15.8µM*,?,19.9%
COc1ccccc1C(=O)c1cn(CC(=O)Nc2ccccc2F)c2nc(C)ccc2c1=O,-1.6%,-6.6%,0.5%
C=C1C=C(C)n2ncc(C(=O)N(CCc3ccccc3)Cc3ccccc3)c2N1,.,3.2%,.
CC(=O)C1=C(C)NC(SCC(=O)c2ccc(Cl)cc2)=C(C#N)C1c1ccco1 (centres undefined),3.8%,?,25.1µM*
C[C@@H]1O[C@@H](O[C@@H]2C(=O)c3c(O)cc(O)cc3O[C@H]2c2ccc(O)c(O)c2)[C@H](O)[C@H](O)[C@H]1O,.,11.2µM*,0.5%
Cc1nn(-c2ccccc2)c2c1cc1c(=O)n(C)c(=O)nc-1n2-c1cccc(Cl)c1,0.1%,2.9%,2.0%

# From PubChem BioAssay
